Reference: ChEMBL document CHEMBL1157539, “Thousands of chemical starting points for antimalarial lead identification” (Nature, 2010)

How the values were obtained:
Assay type in all cases: functional
Plasmodium falciparum [1] = test: GSK_TCMDC: Inhibition of Plasmodium falciparum 3D7 in whole red blood cells, using parasite LDH activity as an index of growth. Test compounds present at 2uM
Plasmodium falciparum [2] = test: GSK_TCMDC: Inhibition of Plasmodium falciparum Dd2 in whole red blood cells, using parasite LDH activity as an index of growth. Test compounds present at 2uM
HepG2 = test: GSK_TCMDC: Percent inhibition of human HepG2 cell line. Test compounds present at 10uM.

| Structure (SMILES) | Inhibition (Plasmodium falciparum [1]) [%] | Inhibition (Plasmodium falciparum [2]) [%] | Inhibition (HepG2) [%] |
| --- | --- | --- | --- |
| Cc1c(CNCCN2CCCCC2)c(C(=O)O)c(C)n1Cc1ccc(Cl)cc1 | 97 | 93 | 4 |
| CNCCNCc1ccc(-c2ccc(-c3nc4cc(F)ccc4[nH]3)cc2)cc1.O=C(O)C(F)(F)F | 98 | 97 | 30 |
| COc1cc(C(=O)N2CCN(C(C)C)CC2)ccc1CN(C)CCCN1CCN(c2cccc(Cl)c2Cl)CC1.Cl | 100 | 87 | 56 |
| COc1ccc2nccc([C@@H](O)CN3CCC(NC(=O)c4ccc(CN5CCN(c6cccc(C)c6)CC5C)cc4)CC3)c2c1 (stereo not given in full) | 97 | 86 | 50 |
| CCN(C(=O)NC)C1c2cc(C#N)ccc2OC(C)(C)C1O (stereo not given) | 96 | 2 | 3 |
| COc1ccc2ncc(Cl)c(N3CCC(CCNCc4ccc5c(n4)NC(=O)CS5)CC3)c2c1.Cl | 89 | 82 | 33 |
| O=C(NCCc1ccccc1)N(Cc1ccccc1-c1ccc(CNC2CCCC2)cc1)C1CCN(Cc2ccccc2)CC1.O=C(O)C(F)(F)F | 96 | 95 | 96 |
| Brc1ccc(Nc2ccnc3cc(-c4nccs4)ccc23)cc1Oc1ccnc2cc(-c3nccs3)ccc12 | 91 | 83 | 15 |
| CN(C)C(=O)O[C@@H]1CN[C@H](C#Cc2cc3ncnc(Nc4ccc5c(cnn5Cc5cccc(F)c5)c4)c3s2)C1.Cl | 97 | 68 | 0 |
| CCc1cn2c3c(cc(C(=O)N[C@@H](Cc4ccccc4)[C@H](O)CNC4CCCCC4)cc13)N(CC)S(=O)(=O)CC2.O=CO | 98 | 98 | 8 |
